Test [1] is described as follows: yeast TOR pathway RPL19A-GFP modulators, primary screen, cell-based, S. cerevisiae, multiplex flow cytometry (AID 1862; in the data active means percent of DMSO control GFP below about 86%;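 further: lower values mimic rapamycin by blocking the RPL19A rise seen in DMSO cells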). The note with it: S. cerevisiae RPL19A-GFP strain, flow cytometry fluorescence, 3 h; at 10 µM; stronger effect = lower value. (Flow cytometry measures light scatter and fluorescence of single cells or particles in a stream.)
Test [2] is described as follows: modulators of MEP2-GFP levels in yeast, primary screen, S. cerevisiae, multiplex flow cytometry (AID 1867;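 active means GFP response, as percent of the DMSO control, above the screen-wide mean plus 3 SD, about 139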;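 further: median GFP channel fluorescence of barcode-gated MEP2-GFP cells measured by flow cytometry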). The note with it: S. cerevisiae MEP2-GFP strain, 3 h, at 10 µM, stronger effect = higher value, 100% means same as DMSO wells.
A short description of test [3]: modulators of CIT2-GFP expression in yeast, primary screen, S. cerevisiae, GFP fusion, multiplex flow cytometry (AID 1870;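 active means percent response above a set limit, the screen-wide mean plus 3 SD, cut at about 130% in these data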;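 further: barcoded CIT2-GFP strain pooled with four other GFP strains with rapamycin as positive control; median GFP fluorescence per well over plate mean of DMSO wells so 100% = DMSO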). The note with it: 3 h, at 10 µM, stronger effect = higher value.
Test [4] in a line: modulators of LAP4-GFP expression in yeast, primary screen, S. cerevisiae, multiplex flow cytometry (AID 1873;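 active means GFP signal, as percent of the solvent control, above the screen mean plus 3 SD, about 149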). The note with it: 3 h, at 10 µM, stronger effect = higher value.
A short description of test [5]: modulators of AGP1-GFP expression in yeast TOR pathway, primary screen, cell-based, multiplex flow cytometry, S. cerevisiae (AID 1887;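 active means GFP signal above the screen-wide mean plus 3 SD, that is over about 124.5% of the solvent control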;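 further: AGP1-GFP fusion strain of S. cerevisiae within a five-strain barcoded multiplex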). The note with it: 3 h, at 10 µM, stronger effect = higher value.
Test [6] is described as follows: inhibitors of CD8+ T cell-vesicle binding, pilot screen, LFA-1/ICAM-1 modulator project, MLPCN validation set, flow cytometry (AID 2523;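 active means response below a set limit, under 55% cells CD8-positive and vesicle-bound, and CD8 cells' 90th-percentile brightness under 279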;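 on vesicle binding response: mean PE anti-B7-1 fluorescence of CD8+ cells relative to row control; 100% = QL9-loaded vesicles with DMSO vehicle in the same plate row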). The note with it: 2C mouse CD8+ T cells, at 7 µM, stronger effect = lower value; double positive events: measured here: CD8+/vesicle+ event percentage.
Test [7] addresses Integrin beta-1 (Homo sapiens) + Integrin alpha-4 (Homo sapiens) (UniProt P13612+P05556). The test can be described thus: inhibition of HUTS-21 binding to VLA-4, pilot screen, VLA-4 allosteric modulator project, U937 cells, HUTS-21 mAb, flow cytometry, validation set (AID 2674;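 active means inhibition above 50%, about 3 SD of the validation set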;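 further: antibody binding induced by the VLA-4 ligand LDV present at three times its Kd; 0% = LDV ligand with antibody and no compound and 100% = antibody without LDV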). The note with it: HUTS-21 LIBS mAb binding, at 6.7 µM, stronger effect = higher value, binding induced by LDV ligand.

Test [8] in a line: superoxide lowering in aged yeast cells, pilot screen, validation compound set (AID 2706;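 active means superoxide response below 65% of plate, a cut near 3 SD across the whole screen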;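 further: yeast exposed to compound for one week at 30 degrees C before staining; 100% = mean of all compound wells on the same plate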). The note with it: S. cerevisiae aging, superoxide DHE fluorescence; at 10 µM; stronger effect = lower value.
For test [9], the target named is Beta-adrenergic receptor kinase 1 (Homo sapiens) (UniProt P25098). The test can be described thus: GRK2 binders displacing RNA aptamer, biochemical, validation, human GRK2, bead flow cytometry (AID 488806;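 active means aptamer binding inhibition above 30%, about 3 SD of noise from non-fluorescent compounds; inactive means inhibition at or below 30%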). The note with it: bead-bound GRK2, FAM-aptamer displacement, at 10 µM, stronger effect = higher value.
The target in test [10] is Beta-2 adrenergic receptor (Homo sapiens) (UniProt P07550). The test can be described thus: beta2AR agonists driving receptor internalization, pilot screen, cell-based, FAP fluorogen, flow cytometry, validation set (AID 504459;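 active means percent response above 42, roughly 3 SD of non-fluorescent test compounds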;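 further: agonist-driven loss of surface beta2AR via internalization measured by FAP dye flow cytometry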). The note with it: Am2.2-beta2AR cells, FAP surface receptor flow cytometry; at 10 µM; stronger effect = higher value.
The target in test [11] is AP-2 complex subunit beta (Homo sapiens) (UniProt P63010). Kind of test: inhibitors of arrestin peptide binding to AP2, pilot screen, biochemical, validation set, GST-AP2 beads, flow cytometry (AID 504541;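 active means inhibition above 54%, about 3 SD of non-fluorescent compounds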;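 further: AP2 carries R879A mutation and is captured from E. coli lysate; bead-bound FITC arrestin peptide fluorescence measuring arrestin peptide binding to AP2; 0% = DMSO wells and 100% = excess unlabeled arrestin peptide control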). The note with it: FITC arrestin peptide, at 10 µM, stronger effect = higher value, AP2 beta2 appendage fragment, R879A mutant.
Test [12] in a line: yeast V-ATPase proton transport modulators, S. cerevisiae, pHLuorin, HTS validation (AID 504600; in the data active means response above about 15%;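 further: plate controls were DMSO for no effect and reference compound for full effect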). The note with it: S. cerevisiae pHLuorin cytosolic pH, at 10 µM, stronger effect = higher value.
Test [13] deals with anti-desmoglein-3 scFv antibody binding to human DSG3. Kind of test: inhibitors of anti-DSG3 scFv binding to DSG3, pilot screen, biochemical, validation compound set, bead-based, flow cytometry (AID 588368;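 active means binding below the plate cutoff, the plate median minus 3 SD, with a reading above zero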;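 further: signal is the median channel fluorescence of bead-bound GFP antibody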). The note with it: Protein G beads, DSG3-Fc, scFv-GFP binding, at 10 µM, stronger effect = lower value.
Test [14] is described as follows: inhibitors of fungal efflux pumps CDR1, CDR2, MDR1, pilot screen, validation compound set, multiplex, phenotypic (AID 588506;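 active means efflux inhibition above 0.42, the validation set average plus 4 SD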;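 further: Nile Red retained in cells so higher fluorescence means more efflux inhibition; 0 = negative control wells and 1 = enniatin B 25 µM full block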). The note with it: S. cerevisiae pump-expressing triplex, Nile Red efflux flow cytometry; at 10 µM; stronger effect = higher value; the pumps come from Candida albicans.
In test [15] the target is ATP-binding cassette sub-family B member 6 (Homo sapiens) (UniProt Q9NP58). The test can be described thus: ABCB6 transporter inhibitors, pilot screen, K562-ABCB6 cells, flow cytometry, validation set (AID 588550).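 Further: 0% = DMSO wells and 100% = benzethonium chloride 70 µM positive control.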 The note with it: K562-ABCB6 porphyrin accumulation, 1 h, at 10 µM, stronger effect = higher value.
Test [16] is described as follows: promoters of myeloid differentiation in arrested cells, primary screen, cell-based, GFP/MAC1 double positive, flow cytometry, validation set (AID 588685;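 active means differentiation response of at least 50%, scaled between solvent and reference control, from cells with both markers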;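 further: compound exposure lasts four days before antibody staining and flow analysis; 0% = DMSO wells and 100% = 5 µM fulvestrant positive control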). The note with it: ER-HoxA9 marrow cells, stronger effect = higher value, normalized: vehicle 0, fulvestrant 100.

Records with an inconclusive call do not appear. Active and inactive are the calls of the source.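 How the source made its calls, unless noted: active means inhibition above the screen-wide mean plus 3 SD, about 51%; inactive means the rest.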

Beta-adrenergic receptor kinase 1 (Homo sapiens), sequence (P25098 whole entry, looked up): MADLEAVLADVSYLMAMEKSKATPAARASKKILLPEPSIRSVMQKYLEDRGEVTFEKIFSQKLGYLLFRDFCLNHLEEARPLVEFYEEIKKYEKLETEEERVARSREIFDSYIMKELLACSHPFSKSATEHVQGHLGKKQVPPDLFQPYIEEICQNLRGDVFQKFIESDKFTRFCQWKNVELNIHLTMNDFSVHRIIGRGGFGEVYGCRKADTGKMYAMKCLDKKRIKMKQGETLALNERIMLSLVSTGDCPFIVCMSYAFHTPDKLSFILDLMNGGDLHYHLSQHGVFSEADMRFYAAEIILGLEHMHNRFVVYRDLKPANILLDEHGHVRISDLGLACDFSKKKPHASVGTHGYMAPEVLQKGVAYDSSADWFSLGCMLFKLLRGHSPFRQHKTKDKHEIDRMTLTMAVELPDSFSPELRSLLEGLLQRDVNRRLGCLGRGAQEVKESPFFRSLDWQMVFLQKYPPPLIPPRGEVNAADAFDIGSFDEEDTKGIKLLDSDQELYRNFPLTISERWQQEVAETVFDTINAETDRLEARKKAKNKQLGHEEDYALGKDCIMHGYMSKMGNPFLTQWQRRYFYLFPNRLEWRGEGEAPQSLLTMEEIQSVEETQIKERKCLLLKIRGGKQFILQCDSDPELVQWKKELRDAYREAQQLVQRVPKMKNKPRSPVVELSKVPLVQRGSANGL
ATP-binding cassette sub-family B member 6 (Homo sapiens), sequence (Q9NP58 whole entry, looked up): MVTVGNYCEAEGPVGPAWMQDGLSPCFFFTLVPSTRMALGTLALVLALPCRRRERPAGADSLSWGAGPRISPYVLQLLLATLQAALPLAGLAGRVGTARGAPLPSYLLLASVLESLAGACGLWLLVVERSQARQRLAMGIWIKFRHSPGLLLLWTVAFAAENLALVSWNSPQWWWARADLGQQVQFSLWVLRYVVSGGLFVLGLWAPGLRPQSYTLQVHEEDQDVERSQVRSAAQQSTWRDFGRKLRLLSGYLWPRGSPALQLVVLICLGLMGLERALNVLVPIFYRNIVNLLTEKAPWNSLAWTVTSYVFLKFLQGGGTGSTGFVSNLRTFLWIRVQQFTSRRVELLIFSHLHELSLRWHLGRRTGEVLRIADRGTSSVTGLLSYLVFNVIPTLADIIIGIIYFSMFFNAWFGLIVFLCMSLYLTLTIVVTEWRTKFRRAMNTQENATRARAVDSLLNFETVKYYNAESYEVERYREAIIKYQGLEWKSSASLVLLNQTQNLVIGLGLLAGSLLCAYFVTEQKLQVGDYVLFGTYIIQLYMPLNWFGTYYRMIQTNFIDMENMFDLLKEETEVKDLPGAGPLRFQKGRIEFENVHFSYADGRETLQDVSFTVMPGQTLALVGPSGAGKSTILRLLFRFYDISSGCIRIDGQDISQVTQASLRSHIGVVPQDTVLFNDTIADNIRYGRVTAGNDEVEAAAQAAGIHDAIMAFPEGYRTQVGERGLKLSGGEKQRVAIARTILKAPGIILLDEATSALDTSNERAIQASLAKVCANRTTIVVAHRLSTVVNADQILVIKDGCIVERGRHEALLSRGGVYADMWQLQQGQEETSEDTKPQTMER
Beta-2 adrenergic receptor (Homo sapiens), sequence (P07550 whole entry, looked up): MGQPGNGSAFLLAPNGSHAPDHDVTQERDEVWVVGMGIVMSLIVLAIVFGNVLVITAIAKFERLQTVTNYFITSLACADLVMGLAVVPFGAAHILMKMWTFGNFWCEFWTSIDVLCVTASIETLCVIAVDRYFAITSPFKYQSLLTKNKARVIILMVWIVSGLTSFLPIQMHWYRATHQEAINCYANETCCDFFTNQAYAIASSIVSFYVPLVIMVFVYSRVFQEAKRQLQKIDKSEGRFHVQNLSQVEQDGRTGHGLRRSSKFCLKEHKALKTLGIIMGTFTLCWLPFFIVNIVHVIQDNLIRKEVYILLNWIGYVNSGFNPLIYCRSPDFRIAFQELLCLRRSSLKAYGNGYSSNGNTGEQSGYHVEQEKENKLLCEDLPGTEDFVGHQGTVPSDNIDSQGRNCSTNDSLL
AP-2 complex subunit beta (Homo sapiens), sequence (P63010 whole entry, looked up, the tested form may be a part, one chain of several): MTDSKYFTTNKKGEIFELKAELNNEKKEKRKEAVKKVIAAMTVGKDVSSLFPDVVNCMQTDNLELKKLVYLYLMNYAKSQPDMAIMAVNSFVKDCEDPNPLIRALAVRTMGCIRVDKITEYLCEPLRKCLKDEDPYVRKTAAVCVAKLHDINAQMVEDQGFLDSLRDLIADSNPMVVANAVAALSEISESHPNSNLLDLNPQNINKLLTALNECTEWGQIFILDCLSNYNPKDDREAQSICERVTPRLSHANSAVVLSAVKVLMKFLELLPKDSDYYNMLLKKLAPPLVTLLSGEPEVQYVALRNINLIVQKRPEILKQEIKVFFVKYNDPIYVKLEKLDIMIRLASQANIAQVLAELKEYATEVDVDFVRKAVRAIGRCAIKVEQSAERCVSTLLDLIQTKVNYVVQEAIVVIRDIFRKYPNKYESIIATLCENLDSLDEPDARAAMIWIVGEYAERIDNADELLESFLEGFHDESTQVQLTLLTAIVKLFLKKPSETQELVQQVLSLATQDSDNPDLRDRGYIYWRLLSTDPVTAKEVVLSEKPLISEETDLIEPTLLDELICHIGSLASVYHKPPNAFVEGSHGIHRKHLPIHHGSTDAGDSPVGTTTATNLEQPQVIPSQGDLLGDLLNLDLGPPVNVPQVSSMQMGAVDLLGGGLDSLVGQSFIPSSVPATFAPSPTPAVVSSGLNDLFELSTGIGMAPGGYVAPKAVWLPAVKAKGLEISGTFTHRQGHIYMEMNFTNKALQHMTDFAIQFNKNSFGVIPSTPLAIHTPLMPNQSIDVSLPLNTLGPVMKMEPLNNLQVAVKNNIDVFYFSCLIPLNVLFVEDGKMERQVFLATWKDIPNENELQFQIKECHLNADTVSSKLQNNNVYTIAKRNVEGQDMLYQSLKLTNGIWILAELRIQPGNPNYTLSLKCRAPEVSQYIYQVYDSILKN
Integrin beta-1 (Homo sapiens) + Integrin alpha-4 (Homo sapiens), sequence (P05556 whole entry, looked up): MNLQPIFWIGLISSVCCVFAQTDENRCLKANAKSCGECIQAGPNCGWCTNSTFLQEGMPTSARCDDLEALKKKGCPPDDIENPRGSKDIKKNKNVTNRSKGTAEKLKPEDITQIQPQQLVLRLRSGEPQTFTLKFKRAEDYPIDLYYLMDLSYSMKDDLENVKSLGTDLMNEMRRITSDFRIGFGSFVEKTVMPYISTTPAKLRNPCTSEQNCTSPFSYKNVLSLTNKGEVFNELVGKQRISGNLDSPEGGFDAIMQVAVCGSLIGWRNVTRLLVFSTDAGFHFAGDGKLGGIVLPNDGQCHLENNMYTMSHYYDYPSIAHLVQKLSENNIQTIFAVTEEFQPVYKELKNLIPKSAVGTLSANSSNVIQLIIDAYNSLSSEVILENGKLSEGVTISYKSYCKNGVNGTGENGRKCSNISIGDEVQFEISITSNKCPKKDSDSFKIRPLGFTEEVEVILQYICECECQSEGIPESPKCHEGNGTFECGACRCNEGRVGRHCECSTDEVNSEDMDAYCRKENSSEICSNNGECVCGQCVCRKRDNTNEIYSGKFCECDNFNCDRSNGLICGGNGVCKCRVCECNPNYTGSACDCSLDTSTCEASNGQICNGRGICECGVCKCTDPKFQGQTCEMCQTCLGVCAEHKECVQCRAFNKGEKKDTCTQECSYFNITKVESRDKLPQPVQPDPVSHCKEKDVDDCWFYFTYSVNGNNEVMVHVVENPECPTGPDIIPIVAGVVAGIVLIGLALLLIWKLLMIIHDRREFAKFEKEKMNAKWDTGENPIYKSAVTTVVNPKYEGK
Integrin beta-1 (Homo sapiens) + Integrin alpha-4 (Homo sapiens), sequence (P13612 whole entry, looked up): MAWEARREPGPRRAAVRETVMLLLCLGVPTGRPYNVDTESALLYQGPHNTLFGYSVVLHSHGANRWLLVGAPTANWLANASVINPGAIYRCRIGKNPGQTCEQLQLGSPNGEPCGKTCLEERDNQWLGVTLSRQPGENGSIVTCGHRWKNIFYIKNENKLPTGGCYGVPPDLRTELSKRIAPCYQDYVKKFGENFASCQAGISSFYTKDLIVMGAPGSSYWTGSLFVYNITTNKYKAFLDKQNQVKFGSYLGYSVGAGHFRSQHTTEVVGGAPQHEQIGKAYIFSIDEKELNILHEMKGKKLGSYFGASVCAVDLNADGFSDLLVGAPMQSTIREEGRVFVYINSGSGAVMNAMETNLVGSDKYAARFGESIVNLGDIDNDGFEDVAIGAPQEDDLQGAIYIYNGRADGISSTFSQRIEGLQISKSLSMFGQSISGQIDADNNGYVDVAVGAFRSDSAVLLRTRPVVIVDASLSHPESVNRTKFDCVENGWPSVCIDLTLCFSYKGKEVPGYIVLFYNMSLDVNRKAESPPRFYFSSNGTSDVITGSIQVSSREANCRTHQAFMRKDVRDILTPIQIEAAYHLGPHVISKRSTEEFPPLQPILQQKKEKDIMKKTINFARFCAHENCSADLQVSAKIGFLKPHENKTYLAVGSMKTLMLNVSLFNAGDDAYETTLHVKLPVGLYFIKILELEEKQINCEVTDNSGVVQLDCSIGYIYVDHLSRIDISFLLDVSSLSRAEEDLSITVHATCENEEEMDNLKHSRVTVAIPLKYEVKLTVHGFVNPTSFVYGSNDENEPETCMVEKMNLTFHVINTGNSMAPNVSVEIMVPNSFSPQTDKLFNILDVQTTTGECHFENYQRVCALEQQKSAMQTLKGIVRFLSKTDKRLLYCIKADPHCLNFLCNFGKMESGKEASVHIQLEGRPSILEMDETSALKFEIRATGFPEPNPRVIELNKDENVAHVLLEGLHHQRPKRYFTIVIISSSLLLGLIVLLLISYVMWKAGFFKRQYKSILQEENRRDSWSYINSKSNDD

As for `N#CCC(N)=C(C#N)C#N`, the percent of DMSO control GFP in test [1] was 91.5% (inactive). Moreover, the GFP response vs DMSO in [2] is 120% (inactive); in [4], 82.5% (inactive). In addition, the percent response of DMSO control in [3] is 111% (inactive). Besides, the GFP response, % of DMSO in test [5] is 91.7% (inactive). In test [6], this molecule came in with a double positive events of 60.1%. The vesicle binding response in test [6] was 188% (inactive). The figures for the inhibition in test [7], in [11] and in test [15] were -4.21% (inactive), -8.05% (inactive) and -45% (inactive), respectively. Also, the superoxide response (% of plate) in [8] was 108% (inactive). In addition, in test [9], the aptamer binding inhibition is 9% (inactive). The response in [10] was -2.94% (inactive); in test [12] it was 1.3% (inactive). Besides, in test [13], the binding (% of control) was 101% (inactive). Further, the efflux inhibition (fraction of control) in test [14] is -0.02 (inactive). Besides, the differentiation response in [16] was -5.73% (inactive).
Turning to `Cn1cc(/C=C/C(=O)c2ccccc2)c2ccccc21`, in test [1], the percent of DMSO control GFP is 98% (inactive). The GFP response vs DMSO was 107% (inactive) in test [2] and 133% (inactive) in test [4]. The percent response of DMSO control in test [3] is 87.2% (inactive). Also, the GFP response, % of DMSO in test [5] is 89.7% (inactive). This molecule also gave a double positive events in test [6] of 58.1%. For the same molecule, in test [6], the vesicle binding response is 230% (inactive). Further, the inhibition in [7] was -1.79% (inactive); in [11], 4.67% (inactive); in test [15], 4% (inactive). The superoxide response (% of plate) in test [8] was 102% (inactive). Besides, the aptamer binding inhibition in test [9] is 1% (inactive). The response in test [10] was 32.6% (inactive); in test [12], -2% (inactive). Moreover, the binding (% of control) in test [13] is 101% (inactive). The efflux inhibition (fraction of control) in [14] was -0.1 (inactive). The differentiation response in [16] is -10.4% (inactive).
Consider `CN1CCc2c(n(CC(O)CN(CCO)CCO)c3ccccc23)C1=O` (stereo not drawn), for which the percent of DMSO control GFP in test [1] is 92.6% (inactive). The results for the GFP response vs DMSO in test [2] and in [4] were 143% (active) and 82% (inactive), respectively. The percent response of DMSO control in test [3] is 97.9% (inactive). For the same molecule, in [5], the GFP response, % of DMSO is 99.6% (inactive). Further, the double positive events in [6] turned out to be 52.3%. Besides, in [6], the vesicle binding response is 195% (inactive). Also, the inhibition in test [7] is -9.06% (inactive); in [11] it was 13.6% (inactive); in test [15] it was 8% (inactive). Moreover, in test [8], the superoxide response (% of plate) was 100% (inactive). The aptamer binding inhibition in test [9] was 0% (inactive). The response in test [10] is -17.4% (inactive); in test [12], -1.82% (inactive). In addition, the binding (% of control) in test [13] is 104% (inactive). The efflux inhibition (fraction of control) in test [14] was 0.09 (inactive). For the same molecule, in test [16], the differentiation response was -9.83% (inactive).
Turning to `O=C(O)C(O)c1ccccc1` (stereo not drawn), the percent of DMSO control GFP in test [1] is 101% (inactive). In addition, the GFP response vs DMSO was 95.6% (inactive) in test [2] and 99.1% (inactive) in [4]. Further, the percent response of DMSO control in test [3] was 105% (inactive). The GFP response, % of DMSO in test [5] was 102% (inactive). The molecule also yielded a double positive events in test [6] of 53.8%. Besides, the vesicle binding response in test [6] was 90.5% (inactive). Further, the inhibition in [7] was -6.45% (inactive); in test [11] it was -5.56% (inactive); in [15], 12% (inactive). Besides, the superoxide response (% of plate) in test [8] is 96.6% (inactive). Further, in test [9], the aptamer binding inhibition was 5% (inactive). Further, the response in [10] is 3.86% (inactive); in test [12], 1.56% (inactive). For the same molecule, in [13], the binding (% of control) is 104% (inactive). Also, the efflux inhibition (fraction of control) in test [14] was -0.12 (inactive). Further, the differentiation response in test [16] is -3.11% (inactive).

Usually inhibition stands for the drop in the measured response relative to a control, in per cent.

These data come from PubChem BioAssay.
